Compound activity (PubChem BioAssay)
This is a sample that favours compounds with a hit; in the whole collection about 21% have one here.
Pf growth 48h: P. falciparum growth inhibition at 48 hours (one generation). P. falciparum luciferase growth in erythrocytes, 48 h. Potency, µM (top dose mostly 28.7 µM), for the others: top-dose activity change, negative = inhibition, usual class: inhibitors. 5.9% of 310,000 active. AID 504832; further: potency means the concentration at half of the fitted maximal effect; on the % scale 0 is the no-effect control and ±100 the full control effect
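Cell-based growth assay: transgenic P. falciparum expressing firefly luciferase, cultured in red cells within RPMI 1640 containing 0.5% w/v Albumax, 24 mM bicarbonate and gentamycin. A drop in luciferase activity indicates inhibition.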
Shiga toxin inh: Shiga toxin inhibition; Vero cells, Shiga toxin protein synthesis inhibition reporter; inhibition, % at 38.7 µM; 9.2% of 290,000 active; AID 2315; in the data active means inhibition mostly above about 28%, no sharp cut-off; inactive means mostly below about 43%; further: 0% is about no effect
Sm TGR inh: inhibitors of Schistosoma mansoni thioredoxin glutathione reductase; 3% of 360,000 active; AID 485364; Potency, µM (doses to about 114 µM), for inactives: top-dose activity change, negative = inhibition, hits mostly inhibitors; Q962Y6; purified TGR, DTNB reduction, TNB absorbance 405 nm; further: potency means the concentration at half of the fitted maximal effect; on the % scale 0 is the no-effect control and ±100 the full control effect; nearly all actives have a fitted effect of over 60% in size
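TGR 20 nM + NADPH 100 uM (dispensed conc.), cpd preinc 15 min RT; start with NADPH (500 uM addition) then DTNB (15 mM addition). Kinetic TNB absorbance, 405 nm filter. Four-parameter Hill fit across titration.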
NS1 function inh: inhibitors of influenza NS1 protein function | AID 2326 | Potency, µM (series often up to 46.1 µM), without a hit: at the highest dose activity, positive = more growth | 0.4% of 270,000 active; calls by dose curve; further: potency means the concentration at half of the fitted maximal effect; actives are rising curves; nearly all actives have a fitted effect of over 50% in size
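Recovery from NS1-induced slow growth read by OD600 in budding yeast switched to galactose assay medium (pH 6.0, -URA) at 1:100 dilution. Compound 23 nl per well; the matching strain lacking NS1 serves as control.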
Pf growth 96h: P. falciparum growth inhibition at 96 hour, primary screen for plastid delayed-death inhibitors; P. falciparum luciferase reporter growth, 96 h; Potency, µM (doses to about 28.7 µM), inactives show at the top dose activity change, negative = inhibition, most hits filed as inhibitors; 6.9% of 320,000 active; AID 504834; further: potency means the concentration at half of the fitted maximal effect; on the % scale 0 is the no-effect control and ±100 the full control effect
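Erythrocytes infected with luciferase-expressing P. falciparum were dispensed at 2% hematocrit and 0.05% parasitemia (final), then incubated with compounds 96 hours at 37 C in 5% CO2. Luminescence after detection reagent addition reported growth.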
CHX counter: counter-screen for Shiga toxin inhibitors: cycloheximide protein synthesis inhibition. cell reporter, cycloheximide protein synthesis inhibition counterscreen. max response, %. 12% of 300,000 active; in the data active means max response mostly above about 13%, no sharp cut-off; inactive means mostly below about 14%; further: read at 38.3 µM for the half of the compounds with a filed dose; 0% is about no effect
Numbers without * were called inactive; ? = inconclusive; nt = no result given; ! = not active in a repeat. Unless noted, the call rests on the fitted dose curve; in most records, active means well fitted curve in the direction sought with a large enough effect; inconclusive means small, poorly fitted or top-dose-only effect, or another doubt; inactive means no such curve, though single readings can be large; an effect the other way counts as inactive or inconclusive.

SMILES	Pf growth 48h	Shiga toxin inh	Sm TGR inh	NS1 function inh	Pf growth 96h	CHX counter
CCOC(=O)c1cnc(-n2nc(C)cc2C)nc1NNc1ncc(-c2ccccc2)cn1	3.3µM*	16	-2%	11%	1.7µM*	-1
C[C@@H]1C=C(C(=O)O)O[C@H](OCc2ccc(CO)cc2)C1	0%	-8	-28%	3%	31%	-1
Cc1ncc(CO)c2c1Oc1nc(-c3ccccc3)nc(SCC(=O)N3CCCCC3)c1C2	?	-2	32µM*!	25%	?	-9
CCOC(=O)CSc1nc2sc3c(c2c(=O)n1-c1ccccc1)CCN(C)C3	4.7µM*	nt	-10%	23%	-26%	2
CSc1cccc(NC(=S)N2CCC(N(C)C3CCCCC3C)CC2)c1 (centres undefined)	-30%	13	22µM*	nt	-12%	1
CC(C)CC(NC(=O)CNC(=O)C1O[C@@H]2OC(C)(C)O[C@@H]2[C@H]2OC(C)(C)O[C@@H]12)C(=O)O (some centres undefined)	-13%	-10	-2%	3%	14%	-10
O=[N+]([O-])c1cccc(/C=C/c2nc3ccc([N+](=O)[O-])cc3[nH]2)c1	2.9µM*	41	2%	11%	2.3µM*	19*
C/C(CC(=O)Nc1ccccn1)=N\NC(=O)c1ccc([N+](=O)[O-])cc1Cl	-1%	8	1%	-29%	?	-3
COCc1cc(Sc2cccc(Cl)c2Cl)nc(-c2ccccc2)n1	?	-12	18%	0%	12µM*	-4
Cc1cccc(C)c1NC(=O)CN(C)C(=O)CSC(=S)N1CCCC1	2%	nt	-5%	nt	3%	nt
COc1cc(NC(=O)C/C(C)=N/NC(=O)C2CCCCC2)c(OC)cc1Cl	-1%	7	-1%	9%	?	-1
CCOc1ccc2nc(NC(=O)c3cnc(C)cn3)sc2c1	nt	24	3%	-4%	?	18*
O=C(CSc1nnc(-c2cccs2)o1)Oc1ccccc1Cl	nt	nt	-2%	nt	nt	nt
O=C(c1cc(-c2ccccc2O)on1)N1CCc2ccccc2C1	nt	51	8%	-60%	28%	25*
Cc1ccc(S(=O)(=O)N2CCN(C(=O)n3ccnc3)CC2)cc1	?	nt	-15%	nt	7.4µM*	nt
Cc1ccc(COCC(CC(C)C)N2CCN(C(=O)c3cccc(C(F)(F)F)c3)CCC2=O)cc1 (centres undefined)	?	-15	-12%	-33%	?	-3
CCc1ccccc1NC(=O)Nc1cc(C(=O)NCc2ccccc2OC)ccc1N1CCCC1	nt	nt	3%	nt	nt	nt
COc1ccc(-n2nc3cc(C)c(NC(=O)C(C)C)cc3n2)cc1	206%	69*	0%	1%	?	36*
CN(C)c1ccc(NC(=O)CN2C(=O)CN=C(c3ccccc3)c3ccccc32)cc1	2%	-7	-3%	-15%	nt	-6
CC1(C)Nc2ccccc2C(=O)N1NC(=O)c1ccccc1	31%	-4	0%	nt	?	2
Cc1cc(C)c(S(=O)(=O)Nc2ncn[nH]2)c(C)c1	4%	-5	2%	2%	-2%	2
CCOc1ccc(NC(=O)Cn2nnc(C(=O)NCCc3ccc(OC)c(OC)c3)c2N)cc1	10%	-7	-2%	5%	?	-2
O=C(Nc1nnc(-c2ccco2)o1)c1ccc([N+](=O)[O-])s1	-23%	31	28µM*	3%	12µM*	-2
COC(=O)c1c(C)oc2ccc(N(C(=O)c3ccncc3)S(=O)(=O)c3c(C)cc(C)cc3C)cc12	nt	nt	-6%	nt	nt	nt
Clc1nc(CN2CCOCC2)nc2sc3c(c12)CCC3	6%	35	-34%	nt	0%	-2
SMILES	Pf growth 48h	Shiga toxin inh	Sm TGR inh	NS1 function inh	Pf growth 96h	CHX counter
CCN(CC(=O)NCc1ccc(Cl)cc1)CC(=O)NC1(C#N)CCCC1	6%	-7	-13%	1%	-12%	-6
O=C(N/N=C/c1ccc(O)cc1)NC12CC3CC(CC(C3)C1)C2	-16%	-3	3%	-11%	-19%	10
CC1CCCC(N2CCN(C(=O)c3ccccc3F)CC2)C1 (centres undefined)	22%	-10	6%	8%	1%	-3
CCCCCCCCOc1ccc(C2CC(=O)NC2=O)cc1 (centres undefined)	40%	-4	100µM*	-25%	-4%	-3
CN(C)S(=O)(=O)N1CCC(Oc2ccc(C(=O)N3CCCCCCC3)cc2)CC1	?	117*	-3%	12%	-19%	62*
Cc1ccc(S(=O)(=O)CNC(=S)c2cccc(C)c2)cc1	nt	-9	3.5µM*	-12%	-2%	-3
COc1cc(C(=O)NC2CCCCC2)ccc1OCc1ccc(Cl)cc1Cl	10%	19	6%	7%	17%	-4
O=C(O)CSC1CC(=O)N(c2ccc(Cl)c(Cl)c2)C1=O (centres undefined)	5%	-6	18µM*	-23%	?	-1
O=C(O)c1ccc(-c2nnc(-c3cccc(Br)c3)o2)cc1	114%	35*	-15%	-3%	30%	20*
O=C(N/N=C/C(Br)=C\c1ccccc1)c1ccco1	2.6µM*	47*	?	-68%	4.1µM*	46*
Cc1cccc(C)c1NC(=O)C(=O)NCC1CCCN1S(=O)(=O)c1ccccc1 (centres undefined)	?	nt	-2%	nt	?	nt
Nc1ccccc1NC1=CC(=O)CC(c2ccco2)C1 (centres undefined)	?	72*	-36%	10%	nt	47*
CCOC(=O)c1sc2nc(C)nc(NCc3ccc(Cl)cc3)c2c1C	9.3µM*	14	7%	-13%	?	23
Cc1cc(C)c(N2C(=O)C3C4CC(=O)C(c5ccccc54)C3C2=O)c(C)c1 (centres undefined)	53%	-2	13%	-8%	-1%	5
Cc1cc(NC(=O)CN2CCCCC2)n(-c2ccccc2)n1	-5%	-6	6%	6%	12%	2
CCOc1ccc(NC(=O)CC2C(=O)N(c3ccc(F)cc3)C(=O)N2Cc2ccc(OC)c(OC)c2)cc1 (centres undefined)	nt	nt	6%	nt	nt	nt
Cc1nc(CC(=O)Nc2ccc(C)c(C)c2)cs1	nt	nt	-5%	nt	nt	nt
CC(=O)NC1=NN(C(C)=O)C(C)(c2ccc3ccccc3c2)S1 (centres undefined)	2.9µM*	-6	3%	9%	69%	-3
COc1ccc(NC(=O)c2cccc(N3C(=O)C4C5C=CC(C5)C4C3=O)c2)cc1Cl (centres undefined)	?	14	-14%	13%	7%	-1
